# Experimental data reported in the supplement of paper PMC11417369.
# In all, about 25,000 sequences were measured (“ln(normalized median fluorescence intensity)”: median about 9.7, highest 2% from about 11 on). This excerpt belongs to a sample that is enriched for the highest values.
# Tested on: PfAP2-HC AP2 domain (GST-tagged)
# Assay: gcPBM binding intensity (ln(normalized median fluorescence intensity)); higher = stronger DNA binding
# How it was run: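 The binding buffer was 1× PBS containing 1% milk, 0.2 mg/ml BSA, 0.5% salmon testes DNA and 0.03% Triton X-100. In it, GST-tagged P. falciparum DNA-binding domains expressed in E. coli were applied for 1 h to an Agilent 4 × 180k array of primer-extended double-stranded 36-bp intergenic genomic probes plus negative controls. Binding intensity, read with Alexa488 anti-GST antibody and a 488 nm scan, is the highest Masliner-normalised natural-log median intensity across replicate spots of either probe orientation.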
row,Sequence,gcPBM binding intensity (ln)
1,GATACAGATGGACACACACACATACATAAATACATA [CACACA_site5833],11.3
2,TTGTGATTATATAATCGTACATAATTTTAATCACAC [XGTACX_site398],9.58
3,AAAAAACAAAAAAAAAAAAAAATAATACAATATAAT [CACACA_negctrl_site1630],9.56
4,TATATAAATAGACACACACACACATATAAATAAATA [CACACA_site7855],10.7
5,TAAATATATAAATACACACACACCAAAGCAATAGAT [CACACA_site5605],10.5
6,TACCAAAAGAAACACACACACAAAATATATAAATAT [CACACA_site1869],10.6
7,ATAAAAAAAAGAAAAACACACACATATATATATATA [CACACA_site8243],10.4
8,AAAAAAAAGAAAAACACACACATATATATATAGAAT [CACACA_site1006],11.3
9,TCAAAAATAAAGATCACACATATATATATATATATA [CACACA_site4381],9.73
10,AGGAAAAAAGAAAAAACACACATAAATATATATATA [CACACA_site3085],9.74
11,AAAAAAAAAAAAAAAACACACATACCCATATATTTT [CACACA_site6013],9.85
12,TATACACCCGGACACACACACATATATATATATATA [CACACA_site5030],10.3
13,TGTTGCAAAACAAAAAAAAAAAAAAAAAATAATAAT [CACACA_negctrl_site1642],9.52
14,TATACAGATGGACACACACACATATATATATATATA [CACACA_site5272],11
15,TATAAAACAAATATATGTACATATCATAGTATAATA [XGTACX_site2965],9.75
16,CTATGAACACACACATGTACATATATTAACTCGCTA [XGTACX_site8805],9.98
17,GTGATTAATATATACACACATACATATATATATATA [CACACA_site2817],9.81
18,AAGGCAAACAAACACACACACATATATACATATATA [CACACA_site2122],10.4
19,AATAAATTGGTATGTTGTACAAAGTAACCATCGATT [XGTACX_site2823],9.75
20,AATACATAATAACATGTACACACATTCTTCTATAAA [CACACA_site9344],9.82
21,ACACAAAAATAGTTTTTTATATTGTTAACCTTATAT [XGTACX_negctrl_site123],9.71
22,TCATCCACATATTGTAGTACAAGATAATTGTTTATT [XGTACX_site1634],9.63
23,TATACAATATAAAATACACACGCACCCAAAAAAAAA [CACACA_site9174],10.3

row,Sequence,gcPBM binding intensity (ln)
1,AAAACTTTTAGTTATACACACAACATAGAAAATATT [CACACA_site6287],9.84
2,ATACATATATATATATGTACACACATTAATAAAAAA [XGTACX_site6874],9.89
3,AACAAATACAGACACACACACACACCCAAAAAAAAA [CACACA_site515],10.9
4,AAAAAAAAAAAAAACACACACACACGCATACAAAAT [CACACA_site6794],10.6
5,TATATACACATATATAAACACACAAAAAAAAAAAAA [CACACA_site8626],9.82
6,TAGGGATTATACCACACACACATACACATAAATATA [CACACA_site3178],10.3
7,ATTTCACAGAGACACACACACAATATATTTCCTTTT [CACACA_site7773],10.3
8,TTTATTCAAATATAATGTACTTTCTACAAATTCAAT [XGTACX_site8119],9.43
9,TACATACACAGACACACACACATATATATATATATA [CACACA_site3557],10.9
10,CAAAGATATATAAACACACAAATATAACATATATAC [CACACA_site7395],9.99
11,CAAAATAAAAATAACACACACATTTATTTATATACA [CACACA_site6679],10.1
12,ATTTAATACAAATACACACACAAATAAATACAGATA [CACACA_site5956],10.2
13,AAAATATAATATATTACACACATATATTTTATAAGT [CACACA_site668],9.82
14,ATGATACATAAAGAATATAAAACATGAAATATAATA [CACACA_negctrl_site1461],9.79
15,CATACATAGATATATACACACATACCTATAAATACA [CACACA_site6513],10.2
16,ACTTGTAAGAAACACACACACACACCGATATATATA [CACACA_site4594],11.2
17,TATTTATGCACGCGTGCACACACATATGAAAAAAGG [CACACA_site9090],9.87
18,TAGTATCAATCTTATACATGCATAAAATAATTATAA [TGCATGCA_site1052],9.53
19,CAATCAAATAGACACACACACACCTAAACATAAAAG [CACACA_site7322],11.1
20,AGGTTATATATGAACAAAAATAAAATATTCATAGGC [TGCATGCA_negctrl_site46],9.77
21,CCCTTAATATAAAGCACACATATATATAATATATAT [CACACA_site4439],9.79
22,TTTCATTTTTTTACATGTACGCAAAAGTGTGTAGTT [XGTACX_site6582],9.78
23,GTGTACAGACACAAAATATATACATATATATATATA [CACACA_negctrl_site1796],9.51

row,Sequence,gcPBM binding intensity (ln)
1,AAAAAAAAAAAAAACACACACACAATAGTATATAAA [CACACA_site957],10.3
2,ATATAAAATAGACACGCACACAAAAAAAAAAAAAAA [CACACA_site3522],10.4
3,AAAAATTCCAGACACACACACACATATAAATAAATA [CACACA_site1232],11.1
4,AAAAATTTTTTTTCATTTGTTTTTATTCCGTAAAAA [CACACA_negctrl_site1217],9.17
5,AAACAAAAAAAATAAGCACACATATATATATATATA [CACACA_site8173],9.7
6,ACATTATATAAAATATGTACATATAAAAAATTCTAT [XGTACX_site1617],9.77
7,AACTTGTATATATACACACACACACTATCTTTTTTT [CACACA_site8601],10.9
8,CAAAAGAAGGTAAACACACACACACGCATACAAAAA [CACACA_site7724],10.4
9,ACCATATAAATAAACACACACACACCCATATATATA [CACACA_site2321],10.6
10,AAAAAAAAAAAACACACACACACATTCAATATAAAA [CACACA_site40],10.4
11,AAAACAAACAGACACACACACATATTTATATTTATA [CACACA_site7681],11
12,TTTTTTTTTTTTGTAGTGCAAATTAAAAATATATGT,9.39
13,TATACCTATAGACACACACACATATAGATTTATATA [CACACA_site7124],11.1
14,TATATATATATATATATATATATTAATATATATTAC [XGTACX_negctrl_site103],9.62
15,TTTTTTTTTTTGATTTGTACACAAAAAAAATATATG [XGTACX_site4547],9.42
16,AAAAAGAAAAAACTTACACACATATATACCCCCATG [CACACA_site4463],10.2
17,AAAAAAAAAAAACACACACACACACCCATATACATA [CACACA_site2664],11
18,TATATATATATATACACACACACACCGATATATATA [CACACA_site8813],10.5
19,TTATAATTATATACATGTACATATAATACATATATA [XGTACX_site8904],9.46
20,TGCACAAAATTATGCACACACCTAAAATTAATTTTT [CACACA_site5596],9.8
21,CATTTAACATAAATTAAACACACAATATAATACATT [CACACA_site8333],9.73
22,CTAAGAAAAAATAAAGCACACAAATATTTTAAAAAC [CACACA_site9094],9.93
23,TACATGAATAAACTTACACACACCCATGCATACATA [CACACA_site97],10.4

row,Sequence,gcPBM binding intensity (ln)
1,GATATATTTTATATATGTACATACAAGGGTAAATAT [XGTACX_site1202],9.68
2,AAAAAAAAAAAAAATACACACACACCGATATATATA [CACACA_site8142],10.6
3,TATACAGACAGACACACACACATATATAAATATGTA [CACACA_site6912],10.6
4,TATTTTTCTTTATTGGTACACACGAAAAAAAAATTG [CACACA_site3054],9.53
5,CATATACATAGACACACACACACATAAATAAATATA [CACACA_site6749],10.4
6,ACATATAAATATTGTGTGCACACACATAATATATAT,11.3
7,AAAACAAATATATTAACACACAAACATATAAACAAA [CACACA_site6052],10.4
8,TGAATAAATCAAAGCACACATACACCCACATATATA [CACACA_site286],10.2
9,ATATATAAATTTTAGTGTACATTAATTTTTTTTTTT [XGTACX_site7782],9.64
10,TCATACTGTATATTTTGTACTTATATATATATTATA [XGTACX_site6136],10
11,TATAAAAAAAAAAAAAAAAAAAAAAATATATATATA [CACACA_negctrl_site817],9.34
12,AAAAAAAAAAAACACACACACAAAAAAAAATATATA [CACACA_site1105],11.3
13,ATGTAACATAGGAAATGTACATATAAATATAATTTA [XGTACX_site6452],9.77
14,TACAATACCGTACAGGTGCAACTAGCCAAAAAAAAG,9.75
15,AAACTTGACAGACACACACACACATATATAAAAAAA [CACACA_site757],10.4
16,AAAAAACAAAAACACACACACACATATATATATATA [CACACA_site3654],10.9
17,AGTCAATTTTGTGTGTCAACATTTATATAAAGAATG [TGCATGCA_negctrl_site400],9.71
18,AAAAAAAAAAAAAACACACACACAAAAAAAAATATA [CACACA_site1104],11.3
19,AGTATACACAGACACACACACACATATATATATATA [CACACA_site8510],10.9
20,TATGAAAAAATATATACACACATAATAAAGGTATAT [CACACA_site3737],9.9
